From PubChem BioAssay (EPA / NIEHS)
Records with an inconclusive call do not appear. Activity calls are given as the source filed them. Rule for the calls: active = hit-call score of the fitted dose curve at least 0.9, where 1 is the maximum; inconclusive = response in the unintended direction; inactive = score below 0.9.

The compounds below were run against human RAR-related Orphan Receptor beta (RORb), RORB (gene 6096) (UniProt Q92753) (assay: ATG_RORb_TRANS: Attagene TRANS-FACTORIAL HepG2 Assay for human RAR-related Orphan Receptor beta (RORb) (AID 2283010)).
In short: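 HepG2 cells transiently transfected with GAL4-UAS reporter units expressing chimeric NR-Gal4 protein; reporter mRNA measured 24 h after dosing by RT-PCR, 6-FAM labelling and capillary electrophoresis. Gain-of-signal fitted relative to DMSO baseline.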

human RAR-related Orphan Receptor beta (RORb), RORB (gene 6096), sequence (Q92753 whole entry, looked up, the tested form may be a part): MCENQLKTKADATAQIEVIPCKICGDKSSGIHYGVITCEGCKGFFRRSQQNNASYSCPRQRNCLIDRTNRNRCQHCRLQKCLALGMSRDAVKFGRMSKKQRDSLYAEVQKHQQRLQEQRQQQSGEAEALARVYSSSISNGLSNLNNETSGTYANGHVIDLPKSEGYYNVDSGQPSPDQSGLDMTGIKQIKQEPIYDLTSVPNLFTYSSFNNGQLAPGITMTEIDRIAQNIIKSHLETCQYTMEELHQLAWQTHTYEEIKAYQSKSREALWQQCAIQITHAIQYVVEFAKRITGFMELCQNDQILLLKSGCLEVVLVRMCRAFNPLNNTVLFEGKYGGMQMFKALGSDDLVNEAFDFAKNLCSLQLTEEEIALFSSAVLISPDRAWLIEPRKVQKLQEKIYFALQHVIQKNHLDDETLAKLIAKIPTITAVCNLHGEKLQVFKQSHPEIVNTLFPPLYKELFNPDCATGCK

| SMILES | outcome |
| --- | --- |
| OCC(O)CC(F)(F)C(F)(F)C(F)(F)C(F)(F)C(F)(F)C(F)(F)C(F)(F)C(F)(F)F (configuration not stated) | inactive |
| C=CC(=O)OCC(F)(F)C(F)(F)C(F)(F)C(F)(F)C(F)(F)C(F)(F)C(F)(F)C(F)F | inactive |
| CCC(C)CO (configuration not stated) | inactive |
| NS(=O)(=O)C(F)(F)C(F)(F)C(F)(F)C(F)(F)C(F)(F)C(F)(F)F | inactive |
| NC(=O)C(F)(F)C(F)(F)C(F)(F)C(F)F | inactive |
| C[C@]12CC[C@H]3C(=CCc4cc(O)ccc43)[C@@H]1CCC2=O | inactive |
| C#CC(O)CCC (configuration not stated) | inactive |
| CCCCCCCCCCCCCCCCC | inactive |
| CCCCC(CC)COC(=O)c1ccc(N(C)C)cc1 (configuration not stated) | inactive |
| CNS(=O)(=O)C(F)(F)C(F)(F)C(F)(F)C(F)(F)C(F)(F)C(F)(F)C(F)(F)C(F)(F)F | inactive |
| NC(=O)C(F)(F)C(F)(F)C(F)(F)C(F)(F)C(N)=O | inactive |
| Cc1ccc(O)c(-n2nc3ccccc3n2)c1 | inactive |
| O=C=Nc1cccc2c(N=C=O)cccc12 | inactive |
| CCN(CC)c1ccc(C=O)cc1 | inactive |
| O=C(O)CCC(F)(F)C(F)(F)C(F)(F)F | inactive |

What follows are compounds tested against human RAR-related Orphan Receptor gamma (RORg), RORC (gene 6097) (UniProt P51449) (assay: ATG_RORg_TRANS: Attagene TRANS-FACTORIAL HepG2 Assay for human RAR-related Orphan Receptor gamma (RORg) (AID 2283011);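 for AC50: potency for induction of reporter transcripts above DMSO so activators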).
In short: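 Activity is scored as increase in GAL4-UAS reporter mRNA over DMSO, detected by fluorescent RT-PCR and capillary electrophoresis in HepG2 cells transiently expressing a RORg-Gal4 chimera, 24 h after dosing.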

human RAR-related Orphan Receptor gamma (RORg), RORC (gene 6097), sequence (P51449 whole entry, looked up, the tested form may be a part): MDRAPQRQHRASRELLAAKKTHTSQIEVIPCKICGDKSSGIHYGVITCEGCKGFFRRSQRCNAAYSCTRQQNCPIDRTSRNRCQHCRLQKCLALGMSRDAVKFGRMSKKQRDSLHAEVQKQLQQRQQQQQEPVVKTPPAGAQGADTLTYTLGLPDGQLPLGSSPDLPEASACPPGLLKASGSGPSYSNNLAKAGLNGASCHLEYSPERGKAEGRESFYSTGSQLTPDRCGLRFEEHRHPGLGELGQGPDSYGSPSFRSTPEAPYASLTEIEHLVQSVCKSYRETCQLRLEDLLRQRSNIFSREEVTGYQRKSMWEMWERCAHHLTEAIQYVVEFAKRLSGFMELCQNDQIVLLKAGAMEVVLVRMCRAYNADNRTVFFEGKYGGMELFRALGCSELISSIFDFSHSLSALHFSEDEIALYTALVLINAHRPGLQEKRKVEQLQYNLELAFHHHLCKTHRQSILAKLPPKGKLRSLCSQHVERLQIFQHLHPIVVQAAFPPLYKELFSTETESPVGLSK

| SMILES | outcome | AC50 |
| --- | --- | --- |
| CC(C)(C)C(=O)C1C(=O)c2ccccc2C1=O | inactive | – |
| F[Si-2](F)(F)(F)(F)F | inactive | – |
| CCc1ccc(C)nc1 | inactive | – |
| Nc1cccnc1N | inactive | – |
| CCN=c1cc2oc3cc(NCC)c(C)cc3c(-c3ccccc3C(=O)OCC)c-2cc1C | inactive | – |
| C=C(C)CCCC | inactive | – |
| CC(=O)CCC(C)C | inactive | – |
| CN1CN(C)CN(C)C1 | inactive | – |
| Cc1ccc2c(c1)OCC(=O)CO2 | inactive | – |
| O=S(=O)(OCC(F)(F)F)C(F)(F)C(F)(F)C(F)(F)C(F)(F)F | inactive | – |
| CSc1ccc(O)cc1C | inactive | – |
| CCCCCCCC/C=C\CCCCCCCC(=O)N(C)CC(=O)O | inactive | – |
| CO[Si](C)(CCC(F)(F)C(F)(F)C(F)(F)C(F)(F)C(F)(F)C(F)(F)F)OC | inactive | – |
| NCC(F)(F)C(F)(F)C(F)(F)C(F)(F)C(F)(F)C(F)(F)F | inactive | – |
| CC(O)C#CC(C)O (configuration not stated) | – | 136 µM (active) |
| CCCC(=O)OCC(COC(=O)CCC)OC(=O)CCC | inactive | – |
| Cc1ccc(O)cn1 | inactive | – |
| CCCCCCCCn1sc(Cl)c(Cl)c1=O | inactive | – |
| CO[Si](CCCOCC1CO1)(OC)OC (configuration not stated) | inactive | – |
| COCCOCCC[Si](C)(O[Si](C)(C)C)O[Si](C)(C)C | inactive | – |
| C[Si](C)O[Si](C)C | inactive | – |
